The list is not random: actives were taken first. Their share in the collection is about 2.3%.
M1 PAM = positive allosteric modulators of human M1 muscarinic receptor. CHO-K1 hM1, Fluo-8 calcium fluorescence, ACh EC20; 0% = ACh EC20, 100% = maximal ACh. AID 588819. activation, % at 3 µM. hit rate 0.088% among 360,000. P11229; in the data active = activation above about 19%, passing the limit was not always enough
Target sequence (P11229 whole entry, looked up): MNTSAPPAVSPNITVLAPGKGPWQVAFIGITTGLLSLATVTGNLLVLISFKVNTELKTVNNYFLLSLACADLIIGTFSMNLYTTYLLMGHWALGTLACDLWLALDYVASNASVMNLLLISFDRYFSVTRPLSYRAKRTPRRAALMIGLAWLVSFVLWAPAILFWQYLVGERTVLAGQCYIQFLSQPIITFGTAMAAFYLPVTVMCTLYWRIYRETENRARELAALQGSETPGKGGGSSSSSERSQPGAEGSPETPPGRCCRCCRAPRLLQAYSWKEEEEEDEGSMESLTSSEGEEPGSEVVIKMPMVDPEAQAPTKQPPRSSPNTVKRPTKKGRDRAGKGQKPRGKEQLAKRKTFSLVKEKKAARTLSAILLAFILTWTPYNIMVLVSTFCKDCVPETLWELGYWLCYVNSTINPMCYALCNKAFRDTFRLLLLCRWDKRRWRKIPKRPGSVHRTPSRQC
M1 PAM parental = M1 PAM counterscreen hit in parental CHO-K1 cells | activation, % at 3 µM | AID 602247 | ATP EC20, Fluo-8 calcium fluorescence; 0% at ATP EC20, 100% at ATP max | hit rate 0.02% among 360,000;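 active = activation above the run cutoff, the mean activation of all test compounds plus 3 SD, cut at about 40% in these data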;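 also: peak over basal fluorescence ratio in a 140 s read after ATP addition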
M1 antag = blocks human M1 muscarinic receptor; P11229; CHO-K1 hM1, Fluo-8 calcium fluorescence, ACh EC80 antagonist; inhibition, % at 3 µM; hit rate 1.3% among 360,000;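 active = percent inhibition above its own plate's cutoff, namely the mean of that plate's compound wells plus 3 SD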;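 also: peak over basal fluorescence ratio during 140 s after agonist addition; 0% = ACh EC80 plus DMSO and 100% = DMSO alone without agonist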
CHO-K1 Ca ag = nonselective activator or artifact in parental CHO-K1 cells; activation, % at 3 µM; Fluo-8 calcium fluorescence; scaled to maximal ATP response, vehicle zero; AID 602248; hit rate 0.48% among 360,000; in the data active = activation above about 15%;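 also: untransfected CHO-K1 host cells lacking M1 receptor as counterscreen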
CHO-K1 Ca antag = counter-screen for M1 antagonists: effect in parental CHO-K1 cells | inhibition, % at 3 µM | ATP-induced calcium, Fluo-8 fluorescence | hit rate 0.6% among 360,000;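 active = inhibition above a per-plate cutoff, the plate's mean sample inhibition plus 3 SD, cut at about 24% in these data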;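 also: 0% = DMSO plus EC80 ATP and 100% = DMSO alone without ATP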
M1 ag = agonists of human M1 muscarinic receptor. P11229. CHO-K1 hM1, Fluo-8 calcium fluorescence, agonist mode; 0% DMSO, 100% acetylcholine EC100. activation, % at 3 µM. hit rate 0.33% among 360,000;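 active = activation above the run's mean compound activation plus 3 SD, cut at about 16% in these data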;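 also: peak over basal fluorescence ratio within a 140 s kinetic read after compound addition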
Numbers without * were called inactive.

`CCN(CC(=O)Nc1cc(Cl)ccc1C)C(=O)C1CCN(c2ncnc3sc(C)c(C)c23)CC1` gave M1 PAM -19, M1 PAM parental -11, M1 antag 37*, CHO-K1 Ca ag 5, CHO-K1 Ca antag 4 and M1 ag -2.
For COc1ccc(Nc2ncnc3ccccc23)c(OC)c1 the results were M1 PAM 0, M1 PAM parental 16, M1 antag 3, CHO-K1 Ca ag 0, CHO-K1 Ca antag -4 and M1 ag -3.
For Cc1ccc(NC(N)=S)cc1C the results were M1 PAM 7, M1 PAM parental 12, M1 antag -2, CHO-K1 Ca ag 0, CHO-K1 Ca antag 8 and M1 ag -4.
Screening Cc1c(N=c2scc(-c3ccccc3)n2C)c(=O)n(-c2ccccc2)n1C returned M1 PAM -24, M1 PAM parental 14, M1 antag 98*, CHO-K1 Ca ag 2, CHO-K1 Ca antag -12 and M1 ag -6.
Screening CCOC(=O)C1CCN(C(=O)c2cc3c(=O)n4ccccc4nc3n2C)CC1 returned M1 PAM -2, M1 PAM parental 17, M1 antag 8, CHO-K1 Ca ag 0, CHO-K1 Ca antag -1 and M1 ag -6.
Screening CCCCCCCCCCOC(=O)Cn1c(COc2ccccc2OC)[n+](C)c2ccccc21 returned M1 PAM -29, M1 PAM parental 0, M1 antag 69*, CHO-K1 Ca ag 17*, CHO-K1 Ca antag 29* and M1 ag 21*.
`C[C@H](CO)N1C[C@H](C)[C@@H](CN(C)S(=O)(=O)c2cccs2)Oc2ccc(NC(=O)CCC(F)(F)F)cc2C1=O` gave M1 PAM -35, M1 PAM parental 9, M1 antag 57*, CHO-K1 Ca ag 0, CHO-K1 Ca antag -7 and M1 ag -12.
Screening Cc1onc(-c2ccccc2)c1C(=O)NCc1ccccc1F returned M1 PAM 19, M1 PAM parental 0, M1 antag -7, CHO-K1 Ca ag 0, CHO-K1 Ca antag -8 and M1 ag -3.
COc1cc(NC(=O)CCCNC(=O)c2ccc(Cl)cc2)cc(OC)c1OC was read as M1 PAM -1, M1 PAM parental -5, M1 antag -6, CHO-K1 Ca ag 1, CHO-K1 Ca antag -16 and M1 ag -1.
Screening COc1cc(CN2CC(=O)N(c3ccccc3Cl)C2=S)cc(OC)c1OC returned M1 PAM -17, M1 PAM parental -3, M1 antag 34*, CHO-K1 Ca ag 19*, CHO-K1 Ca antag 13 and M1 ag 2.
COc1ccc(/C=C2\SC(=S)N(CC3CCCO3)C2=O)cc1 (stereo not given) was read as M1 PAM 6, M1 PAM parental -17, M1 antag -12, CHO-K1 Ca ag 0, CHO-K1 Ca antag 5 and M1 ag 0.
`COc1ccccc1-n1c(-c2ccc(Cl)cc2)c[nH]c1=S` gave M1 PAM 2, M1 PAM parental 0, M1 antag -3, CHO-K1 Ca ag 0, CHO-K1 Ca antag -16 and M1 ag -16.
For O=C(c1ccc2c(c1)OCO2)C1CCCN(Cc2ccc(OC(F)F)cc2)C1 (stereo not given) the results were M1 PAM -24, M1 PAM parental 4, M1 antag 91*, CHO-K1 Ca ag 9, CHO-K1 Ca antag -5 and M1 ag 0.
CSC1=NC=C(C#N)C2=NC(c3ccc(Cl)cc3)NN12 (stereo not given) was read as M1 PAM -2, M1 PAM parental 11, M1 antag 3, CHO-K1 Ca ag 0, CHO-K1 Ca antag 8 and M1 ag -4.
Screening Cc1cc(C)n2nc(S(=O)(=O)N(C)Cc3ccccc3)nc2n1 returned M1 PAM 10, M1 PAM parental 5, M1 antag -10, CHO-K1 Ca ag 0, CHO-K1 Ca antag 0 and M1 ag -6.
Screening CCN1CCN(S(=O)(=O)c2cc(OCC(=O)NC3CCCCC3)c(C)cc2Cl)CC1 returned M1 PAM 0, M1 PAM parental -6, M1 antag 9, CHO-K1 Ca ag 1, CHO-K1 Ca antag 27* and M1 ag -1.
CC(C(=O)Nc1ccc(S(=O)(=O)N2CCCC2)cc1)N1CCCC(C(N)=O)C1 (stereo not given) was read as M1 PAM -17, M1 PAM parental -30, M1 antag 38*, CHO-K1 Ca ag 0, CHO-K1 Ca antag 7 and M1 ag -7.
`CC(=O)c1ccc(NC(=O)Nc2cccc(Cl)c2)cc1` gave M1 PAM -19, M1 PAM parental -5, M1 antag 27*, CHO-K1 Ca ag 13, CHO-K1 Ca antag 34* and M1 ag 11.
NC(=O)COc1ccccc1/C=C1/SC(=O)N(CC(=O)N2CCc3ccccc3C2)C1=O was read as M1 PAM -5, M1 PAM parental 7, M1 antag -5, CHO-K1 Ca ag 3, CHO-K1 Ca antag -1 and M1 ag -1.
Screening O=C1CN(S(=O)(=O)c2ccc(F)cc2)c2ccccc2N1 returned M1 PAM 21, M1 PAM parental -9, M1 antag -11, CHO-K1 Ca ag 0, CHO-K1 Ca antag 28* and M1 ag 1.
CC1(c2nc3ccccc3[nH]2)CCC(=O)N1Cc1ccc(F)cc1 (stereo not given) was read as M1 PAM 5, M1 PAM parental 13, M1 antag -2, CHO-K1 Ca ag 0, CHO-K1 Ca antag 8 and M1 ag -7.
`Cc1ccc(Cl)cc1NC(=O)N(C)CCO` gave M1 PAM 17, M1 PAM parental 12, M1 antag -12, CHO-K1 Ca ag 0, CHO-K1 Ca antag -12 and M1 ag -3.
For O=C(COC(=O)c1cc([N+](=O)[O-])ccc1NCCO)Nc1ccc2c(c1)OCO2 the results were M1 PAM 5, M1 PAM parental 7, M1 antag -3, CHO-K1 Ca ag 2, CHO-K1 Ca antag 1 and M1 ag -3.
For COc1ccccc1CCNC(=O)C(=O)c1cn(CC(=O)N2CCCC2)c2ccccc12 the results were M1 PAM 12, M1 PAM parental 21, M1 antag -6, CHO-K1 Ca ag 2, CHO-K1 Ca antag -11 and M1 ag -5.
CC(C)(C)c1ccc(C(=O)NCc2nnc(SCC(=O)NCC3CCCO3)o2)cc1 (stereo not given) was read as M1 PAM 7, M1 PAM parental -9, M1 antag 9, CHO-K1 Ca ag 0, CHO-K1 Ca antag 6 and M1 ag -1.
For CCn1c(=O)c(C(=O)NNC(=O)c2ccccc2Br)c(O)c2ccccc21 the results were M1 PAM 11, M1 PAM parental 3, M1 antag -17, CHO-K1 Ca ag 17*, CHO-K1 Ca antag -9 and M1 ag 10.
`O=C(Nc1ccc(OC(F)(F)F)cc1)c1cc(S(=O)(=O)N2CCCCC2)ccc1N1CCOCC1` gave M1 PAM 0, M1 PAM parental -5, M1 antag -4, CHO-K1 Ca ag 1, CHO-K1 Ca antag 16 and M1 ag -6.

Compound activity from PubChem.
